From PubChem BioAssay (NCATS)
Inconclusive results are not listed. Entries that show only a call come without a potency. Active and inactive are the calls of the source. Unless noted, calls follow the shape of the dose curve; as a rule, active = well fitted curve in the direction sought with a large enough effect; inconclusive = small, poorly fitted or top-dose-only effect, or another doubt; inactive = no such curve, though single readings can be large; an effect the other way counts as inactive or inconclusive.

Tests used:
[1] = qHTS for Inhibitors of the vitamin D receptor (VDR): Hit Validation using a Texas Red Assay (AID 602201)
Outline: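 After a 2-hour room-temperature incubation, polarization of Texas-Red emission was read (Ex 595 nm/Em 615 nm). Final mix contained 7 nM Texas Red, 1.5 uM VDR-LBD and LG19078.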

[2] = target: Calcium and integrin-binding protein 1 (Homo sapiens) (UniProt Q99828); test: Primary qHTS for Identification of Calcium Integrin Binding Protein 1 (CIB1) Competitor (AID 1508620);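 also: GST tagged CIB1 binding a fluorescein labelled alphaIIb integrin peptide tracer; top concentration of the series differs between compounds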
Chain of Calcium and integrin-binding protein 1 (Homo sapiens) (Q99828 whole entry, looked up): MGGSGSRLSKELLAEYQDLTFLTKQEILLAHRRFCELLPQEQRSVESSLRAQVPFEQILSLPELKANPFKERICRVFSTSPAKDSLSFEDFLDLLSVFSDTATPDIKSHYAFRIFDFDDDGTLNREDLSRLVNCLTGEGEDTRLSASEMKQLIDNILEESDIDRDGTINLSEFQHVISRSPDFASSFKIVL
Outline: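 CIB1-GST (1 uM final) and compound incubated 15 min at room temperature before adding FITC-alphaIIb peptide tracer (100 nM final). Competition for binding read by fluorescence polarization (ex 480, em 540) after another 15 min at room temperature.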

[3] = qHTS for Inhibitors of Ubiquitin-specific Protease USP2a Using CHOP2 as the Reporter: K633 Counterscreen (AID 652168); also: series mostly up to about 57 µM
Outline: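 Cell-free interference counterscreen without USP2a: compounds pinned into enzyme-free buffer (20 mM Tris pH 8, 2 mM beta-mercaptoethanol, 0.05% Chaps), then DiUb K48-4IQF substrate added (100 nM stock); fluorescence read kinetically, Ex 525/Em 598.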

[4] = qHTS for Inhibitors of Ubiquitin-specific Protease USP2a Using CHOP2 as the Reporter: Cytotox Assay (AID 652170); also: series mostly up to about 46 µM; nearly all actives have a fitted effect of over 70% in size
Outline: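 HCT116 human colon cancer cells, 600 per well in DMEM with 10% FBS, exposed to compounds for 72 hr at 37 deg C. ATP measured by CellTiter-Glo luminescence, normalized to DMSO cells and no-cell background.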

[5] = target: Ubiquitin carboxyl-terminal hydrolase 2 (Homo sapiens) (UniProt O75604); test: qHTS for Inhibitors of Ubiquitin-specific Protease USP2a Using CHOP2 as the Reporter: K484 Substrate (AID 652173);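 also: cleavage of internally quenched K48 di-ubiquitin substrate measured as rising fluorescence over time; nearly all actives have a fitted effect of over 70% in size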; also: potency is read from the fitted curve at half-maximal effect
Chain of Ubiquitin carboxyl-terminal hydrolase 2 (Homo sapiens) (O75604 whole entry, looked up): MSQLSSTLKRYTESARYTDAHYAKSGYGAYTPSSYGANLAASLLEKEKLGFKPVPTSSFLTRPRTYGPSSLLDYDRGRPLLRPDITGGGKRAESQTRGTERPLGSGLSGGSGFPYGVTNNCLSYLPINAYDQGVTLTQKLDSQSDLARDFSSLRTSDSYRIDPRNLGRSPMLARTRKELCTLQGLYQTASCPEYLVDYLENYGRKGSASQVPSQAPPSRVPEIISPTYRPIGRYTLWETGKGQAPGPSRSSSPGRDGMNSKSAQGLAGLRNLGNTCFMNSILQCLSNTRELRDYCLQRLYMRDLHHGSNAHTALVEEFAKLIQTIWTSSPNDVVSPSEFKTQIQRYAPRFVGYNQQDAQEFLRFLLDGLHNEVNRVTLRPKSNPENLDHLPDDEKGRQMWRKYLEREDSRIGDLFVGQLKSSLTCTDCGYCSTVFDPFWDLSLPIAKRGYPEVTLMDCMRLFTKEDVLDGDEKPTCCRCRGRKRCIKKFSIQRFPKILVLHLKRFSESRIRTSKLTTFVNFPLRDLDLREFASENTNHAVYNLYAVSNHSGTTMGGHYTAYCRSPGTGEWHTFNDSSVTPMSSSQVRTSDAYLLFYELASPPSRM
Outline: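 USP2 (dispensed at 5 nM) was pinned with compounds, then DiUb K48 internally quenched fluorescent substrate (dispensed at 100 nM) was added. The buffer was 20 mM Tris pH 8, 2 mM beta-mercaptoethanol and 0.05% CHAPS. Cleavage was read kinetically as rising fluorescence, Ex 525/Em 598.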

[6] = target: Mitogen-activated protein kinase 10 (Mus musculus) (UniProt Q61831); test: JNK3 AlphaScreen Assay (AID 530; active = well fitted curve in either direction with a large enough effect, not every such curve was filed as active;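 also: kinase came from lysate of stimulated human HepG2 cells; signal reports phosphorylation of biotinylated GST-cJun 1-79 at Ser73 with 10 µM ATP; series mostly up to about 57 µM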)
Outline: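 Room-temperature AlphaScreen kinase assay; pre-activated HepG2 lysate as JNK3 source, biotin-GST-cJun(1-79) substrate, 10 uM ATP, compound 15 min preincubation.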

[7] = target: Cytochrome P450 3A4 (Homo sapiens) (UniProt P08684); test: qHTS Assay for Activators of Cytochrome P450 3A4 (AID 885); also: nearly all actives have a fitted effect of over 65% in size
Chain of Cytochrome P450 3A4 (Homo sapiens) (P08684 whole entry, looked up): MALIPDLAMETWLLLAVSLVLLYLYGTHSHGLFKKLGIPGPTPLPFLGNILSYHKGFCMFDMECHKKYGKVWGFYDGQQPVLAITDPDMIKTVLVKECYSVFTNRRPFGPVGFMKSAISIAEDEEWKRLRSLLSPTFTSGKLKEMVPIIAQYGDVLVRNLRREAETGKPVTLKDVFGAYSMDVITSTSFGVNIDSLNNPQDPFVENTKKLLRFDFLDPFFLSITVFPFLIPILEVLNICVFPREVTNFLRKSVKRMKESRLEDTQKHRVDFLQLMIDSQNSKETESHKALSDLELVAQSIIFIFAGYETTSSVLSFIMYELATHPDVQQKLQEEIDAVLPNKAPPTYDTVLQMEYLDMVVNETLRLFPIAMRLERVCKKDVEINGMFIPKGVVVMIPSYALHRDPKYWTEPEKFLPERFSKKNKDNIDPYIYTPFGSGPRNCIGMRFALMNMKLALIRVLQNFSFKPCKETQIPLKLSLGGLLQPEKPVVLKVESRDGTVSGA
Outline: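 Quantitative HTS format: compounds preincubated with 20nM human CYP3A4 and Luciferin-PPXE substrate at KM, reaction started by NADPH regeneration, stopped after 60 min, luciferase luminescence read 20 min later.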

O=C(CSc1nc2ccc(S(=O)(=O)N3CCOCC3)cc2[nH]1)N1CCOCC1
Potency [1]: inactive | Potency [2]: inactive

COc1cccc(NC(=O)c2cc(-c3ccc(C)c(C)c3)nc3ccccc23)c1
outcome [3]: inactive | Potency [4]: inactive | Potency [5]: 9.68 µM (active) | Potency [2]: inactive

CCN(CC)CCCn1c(-c2ccccc2)nc2c(NCc3ccccc3)nc(C)nc21
outcome [6]: inactive | Potency [7]: inactive | Potency [2]: inactive

Cc1ccc(-c2cc(C(=O)O)c3cccc(C)c3n2)cc1C
outcome [3]: inactive | Potency [4]: inactive | Potency [5]: inactive | Potency [2]: inactive

Cc1ccc(S(=O)(=O)Nc2cnccc2C(=O)Nc2ccc(-n3cncn3)cc2)cc1
outcome [3]: inactive | Potency [4]: inactive | Potency [2]: inactive

O=C(Nc1ccc(S(=O)(=O)Nc2nccs2)cc1)C1CC(OCc2ccccc2)C1 (stereo unspecified)
outcome [3]: inactive | Potency [4]: inactive | Potency [2]: inactive

COc1ccc(NC(=O)c2cc(-c3ccc(C)c(C)c3)nc3ccccc23)cc1
outcome [3]: inactive | Potency [4]: inactive | Potency [2]: inactive

O=S(=O)(Nc1ccc(S(=O)(=O)Nc2nccs2)cc1)c1ccc2ccccc2c1
outcome [3]: inactive | Potency [4]: inactive | Potency [2]: inactive

Cc1ccc(S(=O)(=O)Nc2cnccc2C(=O)Nc2ccccc2)cc1
outcome [3]: inactive | Potency [4]: inactive | Potency [2]: inactive

Cc1ccc(-c2cc(C(=O)Nc3ccc(C(=O)O)cc3)c3ccccc3n2)cc1C
outcome [3]: inactive | Potency [4]: inactive | Potency [5]: 21.7 µM (active) | Potency [2]: inactive

Cc1ccc(S(=O)(=O)Nc2cnccc2C(=O)Nc2ccc(-c3nc4ccccc4[nH]3)cc2)cc1
outcome [3]: inactive | Potency [4]: inactive | Potency [5]: 2.17 µM (active) | Potency [2]: inactive

CCCn1c(C)nc2c(NC(C)CCCN(CC)CC)nc(C)nc21 (stereo unspecified)
outcome [6]: inactive | Potency [7]: inactive | Potency [2]: inactive

CCCn1c(-c2ccc(F)cc2)nc2c(N(C)CCN(C)C)nc(C)nc21
outcome [6]: inactive | Potency [7]: inactive | Potency [2]: inactive

Cc1ccc(S(=O)(=O)Nc2cnccc2C(=O)NCc2ccccc2)cc1
outcome [3]: inactive | Potency [4]: inactive | Potency [2]: inactive

Cc1ccc(-c2cc(C(=O)N3CC[S+](=O)([O-])CC3)c3ccccc3n2)cc1C
outcome [3]: inactive | Potency [4]: inactive | Potency [5]: inactive | Potency [2]: inactive

Cc1nc(Nc2ccccc2)c2nc(-c3ccccc3)n(CCN3CCOCC3)c2n1
outcome [6]: inactive | Potency [7]: inactive | Potency [2]: inactive

O=C(Nc1ccc(S(=O)(=O)Nc2nc(-c3ccccc3)cs2)cc1)c1ccc2ccccc2c1
outcome [3]: inactive | Potency [4]: inactive | Potency [5]: 2.43 µM (active) | Potency [2]: inactive

O=C(Nc1ccc([S+](=O)([O-])Nc2nccs2)cc1)c1ccn[nH]1
outcome [3]: inactive | Potency [4]: inactive | Potency [5]: inactive | Potency [2]: inactive

CCCn1c(-c2ccc(F)cc2)nc2c(N3CCN(C)CC3)nc(C)nc21
outcome [6]: inactive | Potency [7]: inactive | Potency [2]: inactive

Cc1ccc([S+](=O)([O-])n2cc(-c3ccc(-c4ccccc4)cc3)c3ccccc32)cc1
outcome [3]: inactive | Potency [4]: inactive | Potency [5]: inactive | Potency [2]: inactive

CCCn1c(-c2ccc(F)cc2)nc2c(NCCCN(CCO)CCO)nc(C)nc21
outcome [6]: inactive | Potency [7]: inactive | Potency [2]: inactive

Cc1ccc(S(=O)(=O)Nc2cnccc2C(=O)Nc2ccc(N3CCOCC3)cc2)cc1
outcome [3]: inactive | Potency [4]: inactive | Potency [2]: inactive

O=C(Nc1ccc(S(=O)(=O)Nc2nccs2)cc1)c1cccc2ccccc12
outcome [3]: inactive | Potency [4]: inactive | Potency [5]: 24.3 µM (active) | Potency [2]: inactive

Cc1ccc(-c2cc(C(=O)Nc3cccc(Cl)c3)c3ccccc3n2)cc1C
outcome [3]: inactive | Potency [4]: inactive | Potency [2]: inactive

Clc1nc(CN2CCOCC2)nc2sc3c(c12)CCCC3
outcome [3]: inactive | Potency [4]: inactive | Potency [5]: inactive | Potency [2]: inactive

CCCn1c(-c2ccc(F)cc2)nc2c(NCCCCN(C)C)nc(C)nc21
outcome [6]: inactive | Potency [7]: inactive | Potency [2]: inactive

CCCCNc1nc(C)nc2c1nc(-c1ccccc1)n2CCCN(C)C
outcome [6]: inactive | Potency [7]: inactive | Potency [2]: inactive

COc1ccc(C(=O)Nc2nc(-c3ccccc3)cs2)c(OC)c1
outcome [3]: inactive | Potency [4]: inactive | Potency [2]: inactive

Cc1ccc(-c2cc(C(=O)Nc3ccccn3)c3ccccc3n2)cc1C
outcome [3]: inactive | Potency [4]: inactive | Potency [2]: inactive
